# Source: the supplement of paper PMC9135407
# “And” between values parts separate entries of the source, which are not always exact repeats. Equal values may be shown once. Where a name gives a salt, the structure may show the parent alone. About 620 (11%) of roughly 5,800 compounds showed activity. The full list was thinned out, with actives kept by preference. A number with no mark means an inactive call.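 How the source made its calls: active = score above a cut-off or among the top three wells of a plate; in these data no inactive exceeds 0.85.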
# Tested on: primary human hepatic stellate cells (donor 1)
# Test: scaled lipid accumulation score (0 = DMSO-like, 1 = nortriptyline-like); higher = stronger HSC inactivation (lipid re-accumulation), active = hit call of the paper
# Conditions: 48 h
# [1] = library stock concentration: 3.33 mM
# [2] = library stock concentration: 10 mM
# [3] = library stock concentration: 1 mM
# [4] = library stock concentration: 100 uM
# [5] = library stock concentration: 80 uM
# [6] = library stock concentration: 400 uM
# [7] = library stock concentration: 2 mM
# [8] = library stock concentration: 6.8 mM
# [9] = library stock concentration: 4.9 mM
structure (smiles),measurement,setting,value
CS(=O)(=O)c1ccc([C@H](O)[C@@H](COC(=O)CN)NC(=O)C(Cl)Cl)cc1 [Thiamphenicol glycinate],scaled lipid accumulation score,library stock concentration: 4.8 mM,0.01
O=C(O)Cn1nnc(-c2cc(N3CCC(Oc4cc(F)ccc4Br)CC3)no2)n1,scaled lipid accumulation score,[1],≤ 0
same,scaled lipid accumulation score,[2],≤ 0
CCCCC[C@H](O)/C=C/[C@@H]1[C@@H](C/C=C\CCCC(=O)N(CC)CC)[C@@H](O)C[C@H]1O [Prostaglandin F2.alpha. diethyl amide],scaled lipid accumulation score,[3],≤ 0
CCc1cccc(N(C)C(=N)Nc2cccc3ccccc23)c1.Cl,scaled lipid accumulation score,[2],0.912 (active)
CC1CCC(C(C)C)C(O)C1 (stereo not drawn) [Menthol(-)],scaled lipid accumulation score,[2],≤ -0.027
CC1(C)CC(=O)C(C2C3=C(CC(C)(C)CC3=O)Oc3ccccc32)C(=O)C1 (stereo not given),scaled lipid accumulation score,[2],≤ -0.002
CCCCCC1OC1C/C=C\C/C=C\C/C=C\CCCC(=O)O (stereo not given),scaled lipid accumulation score,[4],≤ -0.021
CC(=O)c1cnc2ccc(-c3cc(Cl)c(O)c(Cl)c3)nc2c1N[C@H]1CC[C@H](CN(C)C)CC1,scaled lipid accumulation score,[5],0.258
same,scaled lipid accumulation score,[6],0.847
same,scaled lipid accumulation score,[7],0.765
CC(=O)c1cnc2ccc(-c3cc(Cl)c(O)c(Cl)c3)nc2c1N[C@H]1CC[C@H](CN(C)C)CC1.Cl,scaled lipid accumulation score,[2],0.872 (active)
CCN(CC)CCNC(C(=O)OCCC(C)C)c1ccccc1 (stereo not given),scaled lipid accumulation score,[2],0.521
Cc1ccc(C(=O)NCCCCCC(=O)Nc2ccccc2N)cc1,scaled lipid accumulation score,[1],≤ -0.009
same,scaled lipid accumulation score,[2],0.662
c1ccc2c3c([nH]c2c1)C1C2CCC(C4CCCNC42)N1CC3 (stereo not given) [Nitrarine dihydrochloride],scaled lipid accumulation score,,≤ 0
CCOC(=O)[C@H](CCc1ccccc1)N[C@@H](C)C(=O)N1CCC[C@H]1C(=O)O [Enalapril],scaled lipid accumulation score,library stock concentration: 5.3 mM,≤ 0
C[C@H](CS)C(=O)N1CCC[C@H]1C(=O)O,scaled lipid accumulation score,[2],≤ 0
CCOC(=O)[C@H](CCc1ccccc1)N[C@@H](C)C(=O)N1CCC[C@H]1C(=O)O,scaled lipid accumulation score,[2],≤ 0
C[C@H](CS)C(=O)N1CCC[C@H]1C(=O)O [Captopril],scaled lipid accumulation score,,0.036
same,scaled lipid accumulation score,[1],≤ 0
same,scaled lipid accumulation score,library stock concentration: 9.2 mM,≤ -0.006 and ≤ 0
same,scaled lipid accumulation score,[2],≤ 0
CCOC(=O)[C@H](CCc1ccccc1)N[C@@H](C)C(=O)N1CCC[C@H]1C(=O)O [Enalapril maleate],scaled lipid accumulation score,,≤ 0
same,scaled lipid accumulation score,[2],≤ 0
CCOC(=O)[C@H](CCc1ccccc1)N[C@@H](C)C(=O)N1CCC[C@H]1C(=O)O [Enalapril Maleate],scaled lipid accumulation score,[1],0.026
same,scaled lipid accumulation score,[2],≤ 0
CCCNC(=O)[C@H]1O[C@@H]1C(=O)N[C@H](C(=O)N1CCC[C@H]1C(=O)OC)C(C)CC (stereo not given in full),scaled lipid accumulation score,library stock concentration: 12.6 mM,0.868 (active)
O=C(O)/C(=C\c1c(C(=O)O)[nH]c2cc(Cl)cc(Cl)c12)c1ccccc1,scaled lipid accumulation score,[2],0.017
N[C@H](C(=O)O)[C@H](Cc1ccccc1)C(=O)O [L-Beta-threo-benzyl-aspartate],scaled lipid accumulation score,[2],≤ 0
CC(C)NCC(O)COc1cccc2ccccc12 (stereo not given) [Propranolol],scaled lipid accumulation score,library stock concentration: 7.7 mM,0.676
CC(C)NC[C@@H](O)COc1cccc2ccccc12 [(R)-(+)-Propranolol hydrochloride],scaled lipid accumulation score,[2],0.656
CC(C)NCC(O)COc1cccc2ccccc12 (stereo not given) [Propranolol hydrochloride],scaled lipid accumulation score,,0.378
same,scaled lipid accumulation score,[2],0.74
CC(C)NCC(O)COc1cccc2ccccc12.Cl (stereo not given),scaled lipid accumulation score,[2],0.882 (active)
CC(C)NC[C@H](O)COc1cccc2ccccc12.Cl,scaled lipid accumulation score,library stock concentration: 16.9 mM,1.02 (active)
CC(C)NCC(O)COc1cccc2ccccc12 (stereo not given),scaled lipid accumulation score,[2],0.847
CC(C)NCC(O)COc1cccc2ccccc12 (stereo not given) [Propranolol HCl],scaled lipid accumulation score,[1],≤ 0
same,scaled lipid accumulation score,[2],0.555
CC(C)NC[C@H](O)COc1cccc2ccccc12 [(S)-(-)-Propranolol hydrochloride],scaled lipid accumulation score,[2],0.518
CC(C)NC[C@H](O)COc1cccc2ccccc12 [(S)-Propranolol hydrochloride],scaled lipid accumulation score,[2],0.445
CC(C)NC[C@H](O)COc1cccc2ccccc12 [(S)-propranolol hydrochloride],scaled lipid accumulation score,,0.444
CC(C)NC[C@@H](O)COc1cccc2ccccc12 [(R)-Propranolol hydrochloride],scaled lipid accumulation score,,0.415
CC(C)NCC(O)COc1cccc2ccccc12 (racemic) [Propranolol hydrochloride (+/-)],scaled lipid accumulation score,[8],0.363
same,scaled lipid accumulation score,[2],0.457
CC(C)NC[C@@H](O)COc1cccc2ccccc12 [Dexpropranolol hydrochloride],scaled lipid accumulation score,[8],0.521
same,scaled lipid accumulation score,[2],≤ 0
CCCOc1ccc(/C=C2/SC(=O)NC2=O)cc1 [PIM1/2 Kinase Inhibitor VI],scaled lipid accumulation score,[1],0.001
C=CCn1c(=O)n([C@@H]2O[C@H](CO)[C@@H](O)[C@H]2O)c2nc(N)[nH]c(=O)c21,scaled lipid accumulation score,[2],0.047
"CCCCC(C)(C)[C@H](O)/C=C/[C@@H]1[C@@H](C/C=C\CCCC(=O)O)[C@H](O)C[C@H]1O [16,16-dimethyl Prostaglandin F2.beta.]",scaled lipid accumulation score,[3],≤ 0
CCCCCC=CCC=CC=CC=CC(SCC(NC(C)=O)C(=O)O)C(O)CCCC(=O)O (stereo not given) [N-Acetyl-leukotriene E4],scaled lipid accumulation score,[4],0.032
c1ccc(N2CCN(Cc3nc4ccccc4[nH]3)CC2)nc1 [ABT 724 trihydrochloride],scaled lipid accumulation score,[2],≤ -0.001
O=c1c2sc(-c3ccc(F)cc3)cc2ncn1Cc1nc2ccccc2[nH]1,scaled lipid accumulation score,[2],0.756 (active)
O=C(O)CCc1nc2ccccc2[nH]1,scaled lipid accumulation score,[2],0.2
CCCCCCCCCCCCCCCCOP(=O)([O-])OCC[N+](C)(C)C [Miltefosine],scaled lipid accumulation score,[3],≤ 0
same,scaled lipid accumulation score,[9],≤ -0.006
same,scaled lipid accumulation score,[2],0.007
O=C(NCc1ccccc1)c1csc(Nc2ccncn2)n1 [Thiazovivin],scaled lipid accumulation score,[1],≤ 0
same,scaled lipid accumulation score,[2],0.14
O=C(NCc1cccc(O)c1)Nc1nc(-c2ccncc2)cs1 [listing 1 of 2 here],scaled lipid accumulation score,[2],1.02 (active)
O=C(NCc1cccc(O)c1)Nc1nc(-c2ccncc2)cs1 [listing 2 of 2 here],scaled lipid accumulation score,[1],0.56
Cc1nnc(C(C)C)n1C1C[C@H]2CC[C@@H](C1)N2CC[C@H](NC(=O)C1CCC(F)(F)CC1)c1ccccc1 (stereo in doubt) [Maraviroc],scaled lipid accumulation score,[1],≤ 0
same,scaled lipid accumulation score,[2],≤ 0
COc1ccc(/C=C/c2cc(Cl)cc(Cl)c2)cc1,scaled lipid accumulation score,[3],≤ 0
CCCCCCCCCCCCCCCNC(=O)C1CCCCC1 [N-Cyclohexanecarbonylpentadecylamine],scaled lipid accumulation score,[3],≤ 0
CCN(CC)CCCN(c1ccccc1)C1Cc2ccccc2C1 [Aprindine hydrochloride],scaled lipid accumulation score,[2],0.262
O=C(O)CCC/C=C\C[C@@H]1[C@@H](/C=C/[C@H](O)C2Cc3ccccc3C2)[C@@H](F)C[C@@H]1O,scaled lipid accumulation score,[2],≤ -0.07
CC1(C)CC(=O)c2c(C(F)(F)F)nn(-c3ccc(C(N)=O)c(N[C@H]4CC[C@H](O)CC4)c3)c2C1,scaled lipid accumulation score,[1],0.635
same,scaled lipid accumulation score,[2],0.742
CC1(C)CC(=O)c2c(C(F)(F)F)nn(-c3ccc(C(N)=O)c(N[C@H]4CC[C@H](OC(=O)CN)CC4)c3)c2C1 [listing 1 of 2 here],scaled lipid accumulation score,[1],0.77
CC1(C)CC(=O)c2c(C(F)(F)F)nn(-c3ccc(C(N)=O)c(N[C@H]4CC[C@H](OC(=O)CN)CC4)c3)c2C1 [listing 2 of 2 here],scaled lipid accumulation score,[2],1.05 (active)
c1ccc(COCCCc2c[nH]cn2)cc1 [Proxyfan Oxalate],scaled lipid accumulation score,[2],≤ 0
CC(C)(S)C(N)C(=O)O (racemic),scaled lipid accumulation score,[2],≤ 0
Cc1cc(Nc2cc(N3CCN(C)CC3)nc(Sc3ccc(NC(=O)C4CC4)cc3)n2)n[nH]1,scaled lipid accumulation score,[5],0.003
same,scaled lipid accumulation score,[6],0.063
same,scaled lipid accumulation score,[7],0.248
same,scaled lipid accumulation score,[2],0.47
Cc1cc(Nc2cc(N3CCN(C)CC3)nc(C=Cc3ccccc3)n2)n[nH]1,scaled lipid accumulation score,[1],1.06 (active)
"Cc1cc(Nc2cc(N3CCN(C)CC3)nc(Sc3ccc(NC(=O)C4CC4)cc3)n2)n[nH]1 [Tozasertib (VX-680, MK-0457) (2 mM)]",scaled lipid accumulation score,[7],≤ -0.005
"Cc1cc(Nc2cc(N3CCN(C)CC3)nc(Sc3ccc(NC(=O)C4CC4)cc3)n2)n[nH]1 [Tozasertib (VX-680, MK-0457) (0.4 mM)]",scaled lipid accumulation score,[6],≤ -0.005
"Cc1cc(Nc2cc(N3CCN(C)CC3)nc(Sc3ccc(NC(=O)C4CC4)cc3)n2)n[nH]1 [Tozasertib (VX-680, MK-0457) (10 mM)]",scaled lipid accumulation score,[2],0.456
"Cc1cc(Nc2cc(N3CCN(C)CC3)nc(Sc3ccc(NC(=O)C4CC4)cc3)n2)n[nH]1 [VX-680 (Tozasertib, MK-0457)]",scaled lipid accumulation score,[1],0.193
same,scaled lipid accumulation score,[2],0.038
Cc1cc(Nc2cc(N3CCN(C)CC3)nc(/C=C/c3ccccc3)n2)n[nH]1,scaled lipid accumulation score,[2],0.603
Cn1cc(-c2cnn3c(N)c(Br)c([C@@H]4CCCNC4)nc23)cn1,scaled lipid accumulation score,[1],≤ 0
same,scaled lipid accumulation score,[2],0.521
CCCCCCCCCCCCCCCC(=O)N[C@H](CN1CCOCC1)[C@H](O)c1ccccc1 (racemic),scaled lipid accumulation score,[3],≤ -0.021
CCCCC[C@H](O)/C=C/[C@H]1[C@H](O)CC(=O)[C@@H]1CCCCCCCO [Prostaglandin E1 Alcohol],scaled lipid accumulation score,[3],0.129
O=C1C(c2ccccc2)N(c2ccc(Br)cc2)C(=O)N1c1ccc(Br)cc1 (stereo not given),scaled lipid accumulation score,[3],≤ 0
CC[C@H](C)C(=O)O[C@H]1C[C@H](O)C=C2C=C[C@H](C)[C@H](CC[C@@H]3C[C@@H](O)CC(=O)O3)[C@H]21 [Pravastatin lactone],scaled lipid accumulation score,[9],≤ 0
